RmlCD inh mix = RmlC and RmlD coupled enzyme inhibitors, primary screen, biochemical, 384-well, compound mixtures, retest | RmlC/RmlD coupled enzyme inhibition, 384-well mixture HTS | inhibition, % at 5.5 µM | 110,000 tested, 0.39% active | AID 1532, 2009; in the data active = inhibition above about 30%, passing the limit was not always enough; inconclusive = no clear call, values can overlap the other calls
HIV RNase H inh-1 = HIV-1 RT RNase H inhibitors, primary screen, biochemical, fluorescence. inhibition, % at 10 µM. RT-RNase H RNA/DNA duplex cleavage. 65,000 tested, 1.9% active; in the data active = inhibition above about 50%
HIV RNase H inh-2 = HIV-1 RT RNase H inhibitors, retest, confirmation, biochemical; 1,000 tested, 39% active; Recombinant RT RNase H, fluorescent RNA/DNA duplex cleavage; shares compounds with HIV RNase H inh-1; inhibition, % at 10 µM; in the data active = inhibition above about 48%; inconclusive = no clear call, values can overlap the other calls
A number is an active result; – = inactive; ? = inconclusive; · = no result given. Many of the other results were omitted from the sample, so hits are more common in it than they were.

SMILES	RmlCD inh mix	HIV RNase H inh-1	HIV RNase H inh-2
O=C1c2ccccc2C(=O)N1Cc1nc2ccccc2c(=O)n1CCCn1ccnc1	–	–	·
N#Cc1c(N)oc(-c2ccco2)c1-c1ccco1	–	–	·
COC(=O)c1c(NC(=O)c2ccco2)sc(C)c1C	–	–	·
CCOC(=O)CN1C(=O)N[C@@H](CCc2ccccc2)[C@@H](C(=O)OC)[C@H]1C	–	·	·
CC(C)CCn1c(SCCc2ccccc2)nc2c1c(=O)[nH]c(=O)n2C	–	74	–
Cc1ccc(-c2nnc3sc(C4COc5ccccc5O4)nn23)cc1 (stereo not drawn)	–	–	·
COc1cccc(-c2ccc(-c3noc(-c4ccccc4F)n3)c(OC)n2)c1	–	–	·
Cc1cccc(C)c1NC(=O)CSc1nc(-c2ccco2)cc(C(F)(F)F)n1	–	·	·
CCCCCCn1c(O)c(C=NC2CCCCC2N)c(=O)[nH]c1=O (stereo not drawn)	–	51	·
CC1(C)CC(NC(=O)C23CCC(C)(C(=O)C2)C3(C)C)CC(C)(C)N1 (stereo not drawn)	–	–	·
COc1cccc2sc(N3CCN(c4nc5ccccc5s4)CC3)nc12	–	71	?
CC(C)OC(=O)CSc1nnc(-c2ccc(C(C)(C)C)cc2)n1N	·	82	63
CSc1nc2c(c(=O)[nH]1)C(c1ccncc1)C(C(=O)OC(C)C)=C(C)N2 (stereo not drawn)	–	–	·
CC1(c2nnc(Cc3ccccc3)o2)CC(c2ccc([N+](=O)[O-])cc2)=NO1 (stereo not drawn)	–	·	·
N#CCC(=O)Nc1sc2c(c1C(N)=O)CCCC2	–	–	·
COc1ccccc1CCNC(=O)C1CCCO1 (stereo not drawn)	–	–	·
O=C(Nc1cccnc1)c1c(O)c2c(n(Cc3ccccc3)c1=O)CCCC2	–	68	?
COc1ccc(OCC(=O)Nc2cccc(-c3nc4ccccc4o3)c2)cc1	–	–	·
O=C(NCc1ccccc1)c1cnc2n(c1=O)CCS2	–	–	·
CC1CCCCN1C(=O)/C(=C\c1ccccc1)c1ccccc1 (stereo not drawn)	–	·	·
CCOC(=O)c1c(NC(=O)CNCCOC)sc2c1CCCC2	–	·	·
Cc1cccc(OCC(=O)Nc2cccc(-c3nnc(-c4ccccc4)o3)c2)c1C	–	71	66
CC(C)Sc1nc(-c2cccs2)nc2c1c(=O)n(C)c(=O)n2C	–	73.6	90.4
CCOc1cccc(-c2nnc3sc(-c4cc(OC)c(OC)c(OC)c4)nn23)c1	·	–	·
Cc1cc(NC(=O)Cc2cccs2)no1	·	74	–
SMILES	RmlCD inh mix	HIV RNase H inh-1	HIV RNase H inh-2
Cn1cnnc1SC(C(=O)Nc1cccc(C(F)(F)F)c1)c1ccccc1 (stereo not drawn)	–	·	·
C=CCn1c(=O)/c(=C/c2cc(OC)c(OC)c(OC)c2)s/c1=C(/C#N)c1nc2ccccc2n1C	–	–	·
C#CCNC(=O)C1=C[C@@H](c2ccc(C(F)(F)F)cc2)[C@H](CCCO)[C@@H](OCC)O1	–	·	·
COc1ccccc1N1CSC2=C(C#N)C(c3ccc(SC)cc3)CC(=O)N2C1 (stereo not drawn)	–	81	55
Nc1c(C(=O)Nc2ccc(Br)cc2)sc2nc(-c3ccco3)ccc12	–	·	·
O=C1CC(c2nc3ccccc3[nH]2)CN1c1ccccc1F (stereo not drawn)	–	63	–
O=C1CC(c2ccco2)Cc2nc(Nc3nc(-c4ccccc4)c4ccccc4n3)ncc21 (stereo not drawn)	·	73	66
O=C(NCc1ccc2c(c1)OCO2)c1c(O)c2cccc3c2n(c1=O)CCC3	–	72	–
N#CC1=C(N)SC(N)=C(C#N)C1c1ccnc2ccccc12	–	65	60
CCC(=O)Nc1ccccc1Nc1cc(C#N)c(C#N)cc1[N+](=O)[O-]	–	·	·
O=c1c2[nH]c3ccccc3c2ncn1CCN1CCOCC1	–	–	·
Cn1c(=O)n(C)c2cc(/C=N/n3cnnc3)ccc21	–	59	–
CC(C)Cn1c(=O)c(C(=O)Nc2ccncc2)c(O)c2ccccc21	·	71	–
CCOC(=O)N1CCC(N2C(=O)c3ccc(C(=O)NC4CCCCCC4)cc3C2=O)CC1	·	64	–
CC(O)c1nc2ccccc2n1CCOc1ccccc1 (stereo not drawn)	–	·	·
COc1ccc(N2CCN(Cc3cc(=O)oc4cc(-c5ccccc5)c(O)cc34)CC2)cc1	–	91.9	68.9
CCN(C(=O)CSc1nc2cc(C(=O)OC)ccc2c(=O)n1Cc1ccco1)c1cccc(C)c1	–	–	·
Cc1ccc(-c2nnn(CC(=O)Nc3ccc(S(=O)(=O)N4CCC(C)CC4)cc3)n2)cc1	–	–	·
CC(C)c1nc(=S)c2ccccc2[nH]1	–	–	·
O=C(NCc1ccco1)C1CC(c2ccc(C(F)(F)F)cc2)=NO1 (stereo not drawn)	–	·	·
